# From PubChem BioAssay AID651791 (National Center for Advancing Translational Sciences (NCATS), 2012)
# Inconclusive results are not listed. The source made the active and inactive calls. Calls come from the whole dose curve; as a rule, active = well fitted inhibition curve with a large enough effect; inconclusive = small, poorly fitted or top-dose-only effect; inactive = no such curve, though single readings can be large or run the other way.
# Experiment: InCell qHTS Assay for Inhibitors of the mTORC1 Signaling Pathway in MEF (Tsc2-/-, p53-/-) Cells: Hit Validation; note: nearly all actives have a fitted effect of over 75% in size
# Conditions: phospho-rpS6 immunofluorescence, 24 h; activity change, negative = inhibition: at 38.3 µM (top of the series)
# Source text: The mammalian target of rapamycin (mTOR) is an intracellular serine/threonine kinase Aberrant regulation of mTOR signaling plays a causative role in a number of human diseases, including cancer, benign tumors such as lymphangioleiomyomatosis (LAM) and Tuberous Sclerosis Complex (TSC), and metabolic diseases such as diabetes and obesity. This project aims to identify inhibitors of ribosomal protein S6 (rpS6) phosphorylation. The phosphorylation of rpS6 is a key event downstream of mTOR activation. The assay uses a phospho-specific antibody of phospho-rpS6 to detect inhibitors of mTOR activation. Mutations in the Tsc1 and Tsc2 genes are the underlying genetic lesions responsible for TSC, causing constitutive activation of the mTORC1 pathway and leading to profound effects on cell metabolism. Aberrant metabolism in cancer has recently received significant attention as a target to develop therapeutic agents in the treatment of cancer.1 As Tsc2-/- cells have lost the ability to respond to energy and growth factor deprivation, these cells are unable to properly down regulate cellular biosynthetic processes in response to metabolic stress, and are thus extremely sensitive to glucose deprivation-induced death.2 A central goal of this project is to explore the unique cell survival and metabolic properties of cells with Tsc1 or Tsc2 by screening for compounds that selectively target the Tsc2-/- MEFs by screening both Tsc2-/- and WT MEF cell lines. We hope to better understand these aspects of TSC physiology in order to exploit them for therapeutic benefit. NIH Molecular Libraries Probe Production Centers Network [MLPCN] NIH Chemical Genomics Center [NCGC] MLPCN Grant: NS059428 Assay Submitter (PI): Blenis, John; Harvard University
# For quantitative high throughput analysis of mTORC1 signaling, we developed a cell-based assay for immuno-fluorescence based detection of rpS6 phosphorylation on the Acumen Explorer that will be used a platform for the primary small molecule screen. Mouse embryonic fibroblasts (MEFs) are cultured in 1536-well plates using DMEM + 10% FBS. Twenty-four hrs after plating, test compounds (solubilized in DMSO) are delivered and incubated with the cells for 24 hrs at 37 degree Celsius. Following the incubation, media with compound is aspirated and the cells are fixed in 4% paraformaldehyde (PFA) containing PBS + 0.2% TX-100. Next, PFA is aspirated, cells are washed two times with PBS plus 0.2% TX-100 and the cells are blocked for 1 hr at room temperature (blocking buffer: LiCOR Blocking Buffer plus 0.2% TX-100). This is followed by aspiration and staining with Alexa-488 conjugated-phospho-rpS6 Ser235/236 antibody for 2 hours at room temperature (Cell Signaling Technology # 4803, 1:50 dilution in blocking buffer). Cells are washed two times with PBS plus 0.2% TX-100, and stained with 10 uM propidium iodide (PI) for 20-25 minutes for cell number measurement (1:500 dilution of Hoescht staining is also added for IN Cell imaging). The plates are scanned on the Acumen Explorer laser scanning instrument (TTP Labtech) using the 488nm laser for simultaneous excitation of the Alexa-488 and PI. The fluorescence emission from the Alexa-488 conjugated rpS6 phospho-235/236 antibody staining is selected using a […] band pass filter. Fluorescence emission from the PI stain is selected using a 575-640 nm band pass filter. The normalized phospho-S6 staining is calculated as the ratio of the integrated Alexa 488 intensity divided by the integrated PI intensity for the single concentration rapamycin control (7.5 nM) and DMSO columns. […] Inhibition of the pathway is defined based on the normalized phospho-S6 intensity in rapamycin treated cells. […]
# Potency is the fitted concentration of half-maximal effect.
SMILES,Potency,"activity change, negative = inhibition"
CCOc1ccc(NC(=O)CSc2oc(-c3ccccc3)nc2S(=O)(=O)c2ccc(Cl)cc2)cc1,3.69 µM (active),
CCN(CC)CCSc1nc2ccccc2c(=O)n1-c1ccc(Cl)cc1,,-100%
Cc1ccccc1-n1c(/C=C/c2c(C)[nH]c3ccccc23)nc2ccccc2c1=O,,-100%
Cc1ccccc1-c1nc(CN2C(=O)CN=C(c3ccccc3)c3ccccc32)c(C)o1,,-100%
CCOc1ccc(CN(CCc2ccc3c(c2)OCO3)Cc2ccc(C)cc2)cc1,,-100%
COc1ccc2nc(NC(=O)c3nc(S(=O)(=O)Cc4cccc(C)c4)ncc3Cl)sc2c1,18.5 µM (active),
CCN(CC)C(=O)c1ccc(NC(=O)CCn2nc(-c3ccc(C)cc3)c3ccccc3c2=O)cc1,,-100%
Cc1ccccc1-n1c(/C=C/c2ccccc2F)nc2ccccc2c1=O,,-100%
O=C(Nc1ccon1)c1cccn(Cc2cccc(Cl)c2)c1=O,,-100%
Cc1ccc(-n2c(/C=C/c3ccc(Br)s3)nc3ccccc3c2=O)cc1C,,-100%
